Test results from the supplement of paper PMC6555819.

How the values were obtained:
Experiment in all cases: PBM binding z-score (relative to random genomic background probes); higher = stronger binding; sequences stand for … in GC…GCGATTGACAGCGTAGAATGAAGG
[1] = tested on: FXR:RXRa (NR concentration 270 nM, RXRa partner concentration 90 nM)
How it was run: (§1)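 Binding z-scores were set against random background probes. The data came from custom Agilent 4×180K protein-binding microarrays carrying double-stranded probes with 34-nt variable regions, incubated 1 h with ligand-free nuclear receptor dimers. Partner-specific antibodies detected binding, and scanned fluorescence was regression-normalized.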

[2] = tested on: LXRa:RXRa (NR concentration 270 nM, RXRa partner concentration 90 nM)
How it was run: as §1

[3] = tested on: LXRa homodimer (NR concentration 270 nM)
How it was run: as §1

[4] = tested on: LXRb:RXRa (NR concentration 270 nM, RXRa partner concentration 90 nM)
How it was run: as §1

[5] = tested on: LXRb homodimer (NR concentration 270 nM)
How it was run: as §1

[6] = tested on: PPARa:RXRa (NR concentration 270 nM, RXRa partner concentration 90 nM)
How it was run: as §1

[7] = tested on: PPARg:RXRa (NR concentration 180 nM, RXRa partner concentration 90 nM)
How it was run: as §1

[8] = tested on: PPARg:RXRa 270nM:90nM, anti-RXR (NR concentration 270 nM, RXRa partner concentration 90 nM)
How it was run: as §1

[9] = tested on: PPARg:RXRa 30nM:10nM, anti-RXR (NR concentration 30 nM, RXRa partner concentration 10 nM)
How it was run: as §1

[10] = tested on: PPARg:RXRa 90nM:30nM, anti-RXR (NR concentration 90 nM, RXRa partner concentration 30 nM)
How it was run: as §1

[11] = tested on: PPARg:RXRa DBDmut IVT, anti-RXR (DBD mutation: RXRa K156A/R161A, NR concentration 270 nM, RXRa partner concentration 90 nM)
How it was run: as §1

[12] = tested on: PPARg:RXRa IVT, anti-PPARg (NR concentration 270 nM, RXRa partner concentration 90 nM)
How it was run: as §1

[13] = tested on: PPARg DBDmut:RXRa IVT, anti-PPARg (DBD mutation: PPARg1 K132A/R137A, NR concentration 270 nM, RXRa partner concentration 90 nM)
How it was run: as §1

[14] = tested on: PPARg DBDmut IVT, anti-PPARg (DBD mutation: PPARg1 K132A/R137A, NR concentration 270 nM)
How it was run: as §1

[15] = tested on: PPARg homodimer (NR concentration 180 nM)
How it was run: as §1

[16] = tested on: PXR:RXRa (NR concentration 270 nM, RXRa partner concentration 90 nM)
How it was run: as §1

[17] = tested on: PXR homodimer (NR concentration 270 nM)
How it was run: as §1

[18] = tested on: RARa:RXR (NR concentration 270 nM, RXRa partner concentration 90 nM)
How it was run: as §1

[19] = tested on: RARa homodimer (NR concentration 270 nM)
How it was run: as §1

[20] = tested on: RARb:RXRa (NR concentration 270 nM, RXRa partner concentration 90 nM)
How it was run: as §1

Sequence	PBM binding z-score [1]	PBM binding z-score [2]	PBM binding z-score [3]	PBM binding z-score [4]	PBM binding z-score [5]	PBM binding z-score [6]	PBM binding z-score [7]	PBM binding z-score [8]	PBM binding z-score [9]	PBM binding z-score [10]	PBM binding z-score [11]	PBM binding z-score [12]	PBM binding z-score [13]	PBM binding z-score [14]	PBM binding z-score [15]	PBM binding z-score [16]	PBM binding z-score [17]	PBM binding z-score [18]	PBM binding z-score [19]	PBM binding z-score [20]
TCTATTAGTTTAAGGGCAACCGACGAGTCCGTTT	1.36	1.32	0.766	1.32	0.433	1.33	0.0687	2.32	3.91	3.18	2.37	0.624	0.439	1.5	1.46	1.39	1.67	1.39	1.3	2.22
ATCTCTAGGTAAAAGCTCAGTGAATCCCGAGGAT	-0.219	-0.28	-0.281	-0.514	0.446	0.485	1.13	2.55	1.27	2.35	2.43	1.66	0.208	0.808	-0.0545	-0.626	-0.475	-0.548	0.418	-0.0301
AGAATGAGGTTATACGTCGATCAGGGAAGAAAGT	2.16	1.54	-0.164	1.29	0.0862	3.16	2.32	2.99	1.45	2.25	2.6	2.09	0.671	0.354	0.876	0.925	0.396	1.51	0.313	1.34
ATATGTAGGTTAAGGGTCATTGAGGTTGGTTCGC	5.02	4.71	3.01	4.45	1.6	6.56	11.9	10	10.5	10.7	7.14	7.77	2.89	2.08	3.71	5.1	4.17	5.84	2.44	3.7
GCGACTGGGGCATCAGCAGGTTACCGTAACTTAA	-0.346	-0.107	-0.365	0.443	-0.973	1.18	0.623	0.961	-0.441	-0.00586	3.92	3.16	-0.711	-1.13	0.0663	-0.0573	-0.613	0.398	-0.334	0.841
ATCTCCAGGTAACCAAGTTCAGTGAATGCCGAAC	0.454	0.776	1.02	0.753	0.946	0.696	0.227	0.427	0.0617	0.231	0.934	1.52	0.875	0.957	0.841	2.24	2.55	0.649	0.534	0.985
CCTGCTTGGTCATGGTCAGCTAATCTACAGTATG	-0.315	-0.299	-0.539	-0.459	-0.639	-0.334	-0.171	-0.154	-0.537	-0.192	0.417	0.0763	-1.17	-0.614	0.0024	-0.154	-0.228	-0.106	-0.318	1.24
ATCTCTAGGTAAAGTTAGTTCAGTGAATGCAAAT	0.83	3.72	0.641	0.747	0.893	0.661	0.555	1.07	0.112	1.03	2.54	2.3	1.03	0.811	1.08	1.65	1.25	1.12	0.947	0.74
GCTAGGTGGTCAGTAAAAGGTCACACACCGGTCG	3.63	4.57	4.44	4.2	0.699	4.56	2.78	4.14	1.72	3.51	0.659	2.52	0.634	0.226	4.93	5.02	1.22	5.97	2.31	4.34
CGTCCAAGGTCAATGCTATGTCAGTGAAAGCATT	6.33	4.8	0.645	3.67	0.692	4.99	3.66	4.41	1.02	2.95	2.87	3.43	-0.154	0.266	2.06	3.61	0.424	3.88	0.262	5.07
ATTTCTAGGTAAGACTCAGTTCAGTGAAGAACGC	0.897	0.946	0.909	0.543	1.31	0.972	0.289	0.947	0.807	0.822	4.54	2.6	1.64	1.76	1.66	1.39	1.8	0.607	2.29	0.674
ACTATTAGGTGAGACGAGGGCAACCGATAGGTTG	1.3	0.503	0.00247	0.202	-0.293	1.5	1.44	1.19	0.65	0.864	4.85	3.95	1.23	0.854	1.46	2.81	0.453	1.39	0.564	1.64
CGTCCAAGGTCATAGTAGGTCAGTGAAGACAGAT	7.5	7.17	4.25	5.79	1.31	5.54	5.27	5.42	2.67	4.32	4.15	5.33	1.45	-0.159	2.97	5.67	2.73	5.14	1.92	5.12
CCTACTGGGCCATCAGGACATTGATATCAACGTT	0.247	-0.3	0.171	-0.621	-0.424	0.703	1.19	1.26	0.361	0.825	3.58	3.83	0.0869	0.0679	0.687	-0.0432	-0.0909	0.486	0.102	0.235
